# From PubChem BioAssay (NCI)
# Compounds without any hit were thinned out: in the full panel of roughly 83,000, 20% have a hit.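 Interpretation: 100, growth as untreated; towards 0, rising growth inhibition; 0, no net growth; 0 to -100, cell death. Compounds scoring below 10 were considered active.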 A number with no mark means an inactive call. The source made the active and inactive calls.
# Legend:
# Assay in all cases: NCI-60 one-dose screen, 48 h (100 = growth as untreated, 0 = no growth, -100 = all killed)
# Conditions in all cases: 10 µM unless noted
# [1] = test system: SR leukemia
# [2] = test system: OVCAR-8 ovarian
# [3] = test system: OVCAR-5 ovarian
# [4] = test system: OVCAR-4 ovarian
# [5] = test system: SK-OV-3 ovarian
# [6] = test system: OVCAR-3 ovarian
# [7] = test system: HS 578T breast
# [8] = test system: NCI/ADR-RES ovarian
# [9] = test system: T-47D breast
# [10] = test system: BT-549 breast
# [11] = test system: MDA-MB-435 melanoma
# [12] = test system: SW-620 colon
# [13] = test system: MCF7 breast
# [14] = test system: HCT-116 colon
# [15] = test system: KM12 colon
# [16] = test system: IGROV1 ovarian
# [17] = test system: HCC-2998 colon
# [18] = test system: RPMI-8226 leukemia
Structure (SMILES),growth [1],growth [2] [%],growth [3] [%],growth [4] [%],growth [5] [%],growth [6] [%],growth [7],growth [8] [%],growth [9] [%],growth [10] [%],growth [11] [%],growth [12] [%],growth [13] [%],growth [14] [%],growth [15] [%],growth [16],growth [17] [%],growth [18] [%]
Clc1ccc2c(c1)C(Br)c1cc(Cl)cc(Cl)c1-2 (stereo not given),-4.33% (active),101,84.4,88.5,80,91.7,65.1%,96.1,73,87.3,85.7,60.4,69,65.4,98.3,,,
Nc1ccccc1-c1ccn[nH]1,99.7%,103,,94.7,92.1,91.6,100%,105,93.5,91.2,93.2,96.7,100,92.7,82.3,84.2%,97.2,
COC(=O)C1(NC(=O)CNC(=O)OCc2ccccc2)CCCC1,100%,106,,98.3,111,149,131%,111,113,99.1,106,104,93.9,99.9,108,115%,108,
CCCCCCCSc1ncnc2[nH]ncc12,79.3%,86.9,92,96.7,101,79.9,,84.6,51.9,88.4,,61.9,81.7,62.7,83.2,81.7%,119,
O=C1OC(Oc2ccccc2)(c2ccccc2)c2ccccc21 (stereo not given),79.1%,102,99.6,,106,97,101%,100,100,102,102,106,117,102,93.3,107%,104,
Nc1ncnc2c1CN(Cc1ccccc1)CC2,94.6%,106,114,102,,129,,104,105,108,107,107,93.6,102,108,118%,98.5,
c1ccc(-c2oc(-c3ccccc3)c3ccccc23)cc1,56.8%,102,,,116,124,97.7%,96.5,101,96.5,107,109,,108,105,109%,107,
CC(=O)O[C@H]1CC[C@@]2(C)C(=CC[C@@H]3[C@@H]2CC[C@]2(C)C(c4cccnc4)=CC[C@@H]32)C1,30.8%,,95.6,47.2,76.7,70.3,-7.37% (active),45.4,47.2,63.4,34.5,76.4,46,54.1,53.7,,65.1,
COc1cccc(N2CCN(c3cccc(C)n3)CC2)c1,,87.1,96.5,116,107,87.5,100%,95.5,115,105,95.1,110,95.4,91,110,-11.8% (active),107,115
Clc1ccc(C2c3ccccc3-c3nccn32)c(Cl)c1 (stereo not given),,84.1,114,47.3,84.7,55,73.7%,61.5,56.2,83.8,89.6,85.4,80.5,49,79.2,77.1%,99,26.5
N#Cc1c(NC(=O)c2ccco2)[n+]([O-])c2ccccc2[n+]1[O-],,90.3,89.7,109,110,115,98%,116,90.8,92.9,107,107,71.3,93.8,109,-49.8% (active),98.3,447
CCN(CC)c1ccc(/C=C/C(=O)c2cccc(NS(C)(=O)=O)c2)cc1,-4.7% (active),,64.4,42.2,51.1,48.5,28.5%,26.4,44.3,,22.7,22.1,22.8,25.8,17.1,9.33% (active),23.2,
O=c1ccn(C2CC=C(CO)O2)c(=O)[nH]1 (stereo not given),,103,102,110,102,107,112%,116,96.5,106,106,103,92,96,103,86.2%,123,84.5
